KDM4E inh – inhibitors of human JMJD2E histone demethylase; JMJD2E catalytic domain, FDH-coupled NADH fluorescence (FDH is formaldehyde dehydrogenase); Potency, µM (doses to about 57.1 µM), for the others: top-dose activity change, negative = inhibition, most hits filed as inhibitors; actives 1.6% (n = 230,000); AID 2147;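 further: potency means the concentration at half of the fitted maximal effect; 0% = wells with enzyme and -100% = buffer wells without enzyme; nearly all actives have a fitted effect of over 50% in size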
Target sequence (B2RXH2 1-337 limits assumed): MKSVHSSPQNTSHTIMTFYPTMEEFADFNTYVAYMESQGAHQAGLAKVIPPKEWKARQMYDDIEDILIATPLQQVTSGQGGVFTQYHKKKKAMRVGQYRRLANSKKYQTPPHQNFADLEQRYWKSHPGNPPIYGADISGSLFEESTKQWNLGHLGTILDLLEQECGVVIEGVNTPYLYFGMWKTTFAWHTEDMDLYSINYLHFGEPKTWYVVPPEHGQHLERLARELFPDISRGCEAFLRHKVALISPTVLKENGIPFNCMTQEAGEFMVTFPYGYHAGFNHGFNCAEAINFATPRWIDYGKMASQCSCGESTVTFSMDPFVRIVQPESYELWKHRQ
FBPA coupling cs – counter-screen for Giardia aldolase inhibitors: coupling enzyme system. coupling enzyme system counterscreen, AmpLite Red fluorescence. activity change, negative = inhibition, % at 58.2 µM, hits read low. actives 0.67% (n = 290,000). AID 2472; in the data active means activity change below about -30%
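Fluorescence at 525 nm excitation and 598 nm emission measured inhibition of the coupled detection system without aldolase. Compounds (at 57.5 uM final) were preincubated 10 min at room temperature with coupling enzyme reagent before a 20 min substrate/AmpLite Red step.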
ALDH1A1 inh – blocks purified human ALDH1A1 activity; P00352; Purified ALDH1A1, NADH fluorescence, propionaldehyde substrate; Potency, µM (top dose mostly 75.3 µM), for the others: at the highest dose activity, negative = inhibition, most hits filed as inhibitors; actives 7.3% (n = 220,000); AID 1030;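 further: potency means the concentration at half of the fitted maximal effect; plate controls were no enzyme wells and a reference inhibitor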
NPSR antag – neuropeptide S receptor (human) antagonism, cAMP. CHO-NPSR cells, cAMP TR-FRET, antagonist mode. Potency, µM (titrated, usually from 38.3 µM), for the others: top-dose activity change, negative = inhibition, hits mostly inhibitors. actives 1% (n = 220,000). AID 1461; active means well fitted curve in the direction sought with a large enough effect; inconclusive means small, poorly fitted or top-dose-only effect, or another doubt; inactive means no such curve, though single readings can be large; an effect the other way counts as inactive or inconclusive; further: potency means the concentration at half of the fitted maximal effect; nearly all actives have a fitted effect of over 50% in size
Sfp PPTase inh – inhibitors of Bacillus subtilis Sfp phosphopantetheinyl transferase; Biochemical Sfp PPTase activity, qHTS; actives 3.5% (n = 310,000); Potency, µM, inactives show largest response in the series, negative = inhibition, usual class: inhibitors; active means well fitted curve in the direction sought with a large enough effect; inconclusive means small, poorly fitted or top-dose-only effect, or another doubt; inactive means no such curve, though single readings can be large; an effect the other way counts as inactive or inconclusive;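 further: the enzyme is Sfp with the accession as filed and its product quenches rhodamine fluorescence; potency means the concentration at half of the fitted maximal effect; 0% = enzyme reaction without inhibitor and -100% = no enzyme wells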
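With Hepes-Na pH 7.6 buffer containing 10 mM MgCl2, Sfp (15 nM) modified BHQ-2-YbbR (12.5 uM) using rhodamine-CoA (5 uM). Two reads 30 minutes apart at 525/598 nm yielded each well's rate.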
GoLoco inh red – RGS12 GoLoco-Gai1 interaction inhibition. Gai1:RGS12 GoLoco peptide FP, rhodamine, 10 min. P63096. AID 880. actives 0.44% (n = 230,000). Potency, µM (titrated, usually from 61.6 µM), for the others: top-dose activity, negative = inhibition, hits mostly inhibitors; active means well fitted inhibition curve with a large enough effect, not every such curve was filed as active; inactive means no such curve, though single readings can be large or run the other way; further: potency means the concentration at half of the fitted maximal effect; nearly all actives have a fitted effect of over 30% in size
* hit, by the source's call; ? = inconclusive; . = not tested or not shown; [ ] = dose if it differs, or a comment. Rows were chosen to be rich in hits. Some 8.5% of all compounds tested hit in one or more screens of this group. Unless noted, the call rests on the fitted dose curve; in most records, active means well fitted inhibition curve with a large enough effect (not every such curve was filed as active); inconclusive means small, poorly fitted or top-dose-only effect, or another doubt; inactive means no such curve, though single readings can be large or run the other way. Unless noted, on the % scale 0 is the no-effect control and ±100 the full control effect.

SMILES | KDM4E inh | FBPA coupling cs | ALDH1A1 inh | NPSR antag | Sfp PPTase inh | GoLoco inh red
O=C(Nc1ccc(S(=O)(=O)Nc2nccs2)cc1)c1cc(-c2ccccc2)nc2ccccc12 | 3% | 1 | ? | -25% | 4% | 6%
Cc1nc(NC2CCCCC2)c2nc(-c3ccccc3)n(CC3CCN(C)CC3)c2n1 | ? | 2 | ? | . | 12% | -6%
O=C(Nc1c(C(=O)O)oc2ccc(Br)cc12)c1ccccc1 | 5% | 12 | 28µM* | -9%[46.1 µM] | -4% | 11%
Cn1cccc1/C=N/N1CCN(Cc2ccccc2Cl)CC1 | -19% | -8 | . | -16% | 56µM* | -13%
Cc1cccc(Cn2c(Cc3ccccc3)nc3ccccc32)c1 | -3% | 10 | -4% | ? | 56µM* | 7%
Cc1cc(/C=C2/NC(=O)NC2=O)c(C)n1-c1ccc(C#N)cc1 | ? | -4 | ? | -16% | -9% | 18%
COc1ccc(CNC(=O)CCNS(=O)(=O)c2cc(Br)cnc2N)cc1 | . | . | . | . | 4% | .
CNc1ccccc(-c2ccc3cc4c(cc3n2)OCO4)c1=O | ? | -15 | ? | -24% | ? | -2%
CCOc1ccc(N2CCc3c(C)nc(SC)nc32)cc1 | ? | -2 | ? | -21% | 10% | 0%
Cc1ccc(-n2c(-c3ccccc3)c[nH]c2=S)cc1 | -13% | -2 | 2% | -11% | -22% | 10%
COc1cccc(C(=O)NCC(=O)N2CCC3(CC2)NCCc2[nH]cnc23)c1 | . | . | . | . | 6% | .
CCOC(=O)NC(=O)c1cn(Nc2ccccc2C(F)(F)F)c(=O)[nH]c1=O | -2% | 2 | . | -8% | 8% | -1%
CCc1nnc(NC(=O)CCC(=O)NCc2ccc(OC)cc2)s1 | -5% | -6 | -6% | -32% | 9% | 3%
COc1ccc(CN2C(=O)c3cccnc3C2Nc2cc(Cl)c(OC)cc2OC)cc1 (configuration not stated) | 16µM* | -2 | ? | -26%[46.1 µM] | -27% | 27%
CCOC(=O)c1cc(C#N)c(=S)[nH]c1C | -29% | 6 | 3.5µM* | -14% | ? | 5%
O=C(N/N=C/c1c(O)ccc2ccccc12)c1[nH]ncc1Br | 32µM* | -6 | 3% | -5% | -21% | 11%
N#CCCN1CCN(C(=S)c2ccc(-c3ccc(Cl)cc3)o2)CC1 | 13µM* | -10 | 4.5µM* | -10%[46.1 µM] | 20µM* | 15%
O=C(O)c1cc(-c2ccco2)[nH]n1 | -7% | -10 | -16% | 2%[46.1 µM] | 22µM* | -29%
Cc1nnc(N/N=C/c2ccc(-c3ccccc3F)o2)n1N | ? | -21 | -1% | -15% | 45µM* | 7%
O=C(CN1CCN(Cc2cccc(F)c2)CC1)NCc1ccccc1 | . | 1 | . | . | 6% | .
Cc1ccc(Nc2c(-c3ccccn3)nc3cc(C)ccn23)cc1 | 0% | 0 | -5% | ? | 1% | 3%
O=C(COc1cc2oc(=O)cc(-c3ccccc3)c2cc1Cl)NCc1ccccn1 | . | 6 | . | . | -20% | .
O=C1C2C3CCCC3=C3CCCC3C2C(=O)N1c1ccccc1 (configuration not stated) | -8% | 0 | 25µM* | -6%[46.1 µM] | -22% | -11%
Cc1cc(C)c[n+](-c2[nH]c(=O)sc2/C=N/N=C(\N)[S-])c1 | -14% | 2 | ? | -15% | 25µM* | 1%
O=C(/C=C\c1ccco1)c1ccc(NC(=O)c2ccco2)cc1 | ? | 2 | ? | 57% | 10µM* | 20%
COc1cccc(CN2CCNC(=O)C2CC(=O)NCc2cc(C(C)C)no2)c1 (configuration not stated) | -19% | -2 | -12% | -7% | 3% | -8%
O=C(CSc1nnc(Cc2ccccc2)n1Cc1ccco1)NC1CCCC1 | -1% | -2 | 22µM* | -11%[46.1 µM] | ? | 8%
Nc1ccc(C#Cc2ccccc2)cc1 | 6% | -1 | 12% | -8%[46.1 µM] | 20% | -6%
O=C(/C=C/c1ccc2c(c1)OCO2)NC1CCCC1 | . | -5 | . | . | 21% | .
